Screening results as filed in PubChem BioAssay.
A selection: hits, their analogues and other compounds. The true share with any hit is near 10%.
GLS inhibitor – glutaminase GLS (human) inhibition; AID 624170; Potency, µM (doses to about 45.5 µM), for the others: at the top dose activity change, negative = inhibition, actives largely listed as inhibitors; O94925; GLS enzymatic activity, qHTS titration; 410,000 tested, 0.21% active; further: on the % scale 0 is the no-effect control and ±100 the full control effect
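Read-out is an Amplex red fluorescence increase coupled through glutamate oxidase and HRP, measured before and after 30 min room-temperature incubation. hKGA is in 45 mM KH2PO4 (pH 8.2) with 0.02% Tween-20; glutamine added as 1mM solution.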
JMJD2A Tudor inh – JMJD2A Tudor domain (human) inhibition; AlphaScreen JMJD2A-Tudor / H3K4me3 peptide binding; Potency, µM (top dose mostly 114 µM), for inactives: top-dose activity change, negative = inhibition, usual class: inhibitors; 390,000 tested, 4.4% active; further: on the % scale 0 is the no-effect control and ±100 the full control effect; nearly all actives have a fitted effect of over 50% in size
Target sequence (O75164 whole entry, looked up, the tested form may be a part): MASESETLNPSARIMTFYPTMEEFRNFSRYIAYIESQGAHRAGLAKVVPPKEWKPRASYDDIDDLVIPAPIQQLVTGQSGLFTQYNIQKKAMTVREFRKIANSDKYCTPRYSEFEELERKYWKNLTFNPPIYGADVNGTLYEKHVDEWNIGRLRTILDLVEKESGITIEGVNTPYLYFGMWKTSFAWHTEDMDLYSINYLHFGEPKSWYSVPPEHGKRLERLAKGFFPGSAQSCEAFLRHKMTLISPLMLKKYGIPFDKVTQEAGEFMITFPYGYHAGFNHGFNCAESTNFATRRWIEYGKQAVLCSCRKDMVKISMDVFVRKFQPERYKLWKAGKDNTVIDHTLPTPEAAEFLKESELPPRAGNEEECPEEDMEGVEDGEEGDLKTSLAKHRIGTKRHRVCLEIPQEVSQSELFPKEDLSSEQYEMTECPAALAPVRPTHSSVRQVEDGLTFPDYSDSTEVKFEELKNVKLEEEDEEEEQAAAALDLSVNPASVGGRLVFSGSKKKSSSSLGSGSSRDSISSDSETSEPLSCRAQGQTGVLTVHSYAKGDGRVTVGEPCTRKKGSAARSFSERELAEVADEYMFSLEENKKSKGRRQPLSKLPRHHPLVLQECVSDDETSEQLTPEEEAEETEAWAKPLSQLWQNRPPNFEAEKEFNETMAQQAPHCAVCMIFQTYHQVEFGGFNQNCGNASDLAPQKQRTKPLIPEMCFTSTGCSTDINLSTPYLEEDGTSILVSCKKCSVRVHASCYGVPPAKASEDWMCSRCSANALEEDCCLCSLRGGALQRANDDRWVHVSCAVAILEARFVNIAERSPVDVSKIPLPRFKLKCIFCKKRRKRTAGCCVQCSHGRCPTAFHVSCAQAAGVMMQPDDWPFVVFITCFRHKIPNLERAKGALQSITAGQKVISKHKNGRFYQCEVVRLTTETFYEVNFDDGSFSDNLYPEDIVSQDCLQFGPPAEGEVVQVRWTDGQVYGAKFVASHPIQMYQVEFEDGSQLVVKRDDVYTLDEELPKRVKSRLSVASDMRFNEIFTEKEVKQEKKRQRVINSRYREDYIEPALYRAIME
BAZ2B inh – blocks human BAZ2B; Q9UIF8; 360,000 tested, 4.4% active; AlphaScreen BAZ2B-H3K14Ac peptide displacement; Potency, µM (series often up to 114 µM), inactives show at the top dose activity change, negative = inhibition, most hits filed as inhibitors; further: on the % scale 0 is the no-effect control and ±100 the full control effect; nearly all actives have a fitted effect of over 60% in size
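In this displacement format the biotinylated H3(5-23) peptide acetylated at Lys14 serves as ligand at 50 nM, with BAZ2B at 50 nM in PBS pH 7.4 containing 0.01% Tween-20. Donor and acceptor beads are 10 ug/mL final.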
HP1b binding inh – blocks HP1-beta chromodomain binding to methylated histone tails | P83916 | AlphaScreen HP1-beta / biotin-H3K9me3 peptide binding | Potency, µM (titrated, usually from 114 µM), for the others: top-dose activity change, negative = inhibition, most hits filed as inhibitors | 390,000 tested, 0.56% active; further: nearly all actives have a fitted effect of over 70% in size
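Compound inhibition of the preformed complex between 50 nM HP1-beta and 50 nM biotinylated H3K9me3 peptide was read by AlphaScreen. Buffer was PBS pH 7.4 with 0.01% Tween-20. Incubations ran 30 min at room temperature, with 10 ug/mL donor/acceptor beads.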
L3MBTL1 block – L3MBTL1 (human) inhibition | 230,000 tested, 0.66% active | Potency, µM (titrated, usually from 57.1 µM), inactives show at the top dose activity, negative = inhibition, usual class: inhibitors | Q9Y468 | AlphaScreen L3MBTL1–H3K9me1 peptide binding; further: on the % scale 0 is the no-effect control and ±100 the full control effect; nearly all actives have a fitted effect of over 60% in size
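L3MBTL1 (50 nM) pre-complexed 30 min with biotinylated H3(1-15)K9me1 peptide (75 nM), then compounds added for 30 min at room temperature; AlphaScreen streptavidin donor/nickel chelate acceptor beads (10 ug/mL final) read after 30 min dark incubation.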
G9a block – inhibitors of human histone lysine methyltransferase G9a; G9a H3K9 monomethylation, AlphaScreen, 2 h; Potency, µM (series often up to 102 µM), for the others: at the top dose activity, negative = inhibition, usual class: inhibitors; 350,000 tested, 8.8% active; further: on the % scale 0 is the no-effect control and ±100 the full control effect; nearly all actives have a fitted effect of over 75% in size
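AlphaScreen detection with an anti-monomethyl H3K9 antibody quantified product after a 2 h room-temperature reaction containing 500 nM biotinylated H3K9 peptide, 20 µM SAM and 20 nM enzyme, which had been preincubated 15 min with compound.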
Active calls of the source: *; ? = inconclusive; / = no result given; [ ] = dose if it differs, or a comment. The call rests on the fitted dose curve; in most records, active means well fitted curve in the direction sought with a large enough effect; inconclusive means small, poorly fitted or top-dose-only effect, or another doubt; inactive means no such curve, though single readings can be large; an effect the other way counts as inactive or inconclusive. Potency means the concentration at half of the fitted maximal effect.

SMILES	GLS inhibitor	JMJD2A Tudor inh	BAZ2B inh	HP1b binding inh	L3MBTL1 block	G9a block
COc1ccc(N2CCC(CNC(=S)Nc3ccc(C)cc3C)C2)cc1 (stereo not given)	29%	28µM*	16µM*	?	/	?
COC(=O)Nc1nc2ccc(-c3n[nH]c(=O)c4ccccc34)cc2[nH]1	-17%	?	?	11%	0%	50µM*
CN1C(C(=O)Nc2ccccn2)=C(O)c2sccc2S1(=O)=O	30%	50µM*	50µM*	10%	-6%	?
CCC(=O)c1ccc(OCC(O)CN2CCN(c3ccccn3)CC2)cc1 (stereo not given)	15%	-9%	-20%	19%	1%	-5%
CCOc1cc([N+](=O)[O-])cc(/C=N/NC(=O)c2c(-c3ccccc3)noc2C)c1O	11%	79µM*	22µM*	20%	/	?
CC(=O)Sc1nc(-c2ccccc2)[nH]c1S(=O)(=O)c1ccc(C)cc1	?	13µM*	?	?	-1%	2.2µM*
Cc1ccc(NC(=O)C2CCCN(S(=O)(=O)c3c(C)n[nH]c3C)C2)c(C)c1 (stereo not given)	-5%	1%	/	39%	/	1%[59 µM]
Cn1c(-c2nonc2N)nc2ccccc21	-5%	9%	-27%	46%	1%	40µM*
COc1ccc(OCC(O)CN(CC(O)COc2ccc(OC)cc2)c2cccc(O)c2)cc1 (stereo not given)	-1%	?	45µM*	-16%	/	50µM*
NC(=O)CSc1ncc2c(n1)-c1ccccc1N(Cc1cccc(F)c1)S2(=O)=O	5%	-5%	-38%	3%	/	5%[59 µM]
Cc1ccc(Sc2ccc(N3CCC(C(=O)Nc4ccc(Cl)cc4)CC3)nn2)cc1	5%	1%	2%	35%	/	6%[59 µM]
COCCNCc1cc(C)n(-c2cc(S(=O)(=O)N3CCOCC3)ccc2N2CCCC2)c1C	-13%	5µM*	/	-37%	/	/
Cc1ccc2nc(N(CCCN(C)C)C(=O)c3ccc(S(=O)(=O)N4CCc5ccccc5C4)cc3)sc2c1	8%	?	?	?	/	71µM*
C=CCn1c(-c2ccc3ncccc3c2)n[nH]c1=S	-11%	7.1µM*	5%	8%	/	7.9µM*
Cc1cccc(-c2nc3c4c(-c5ccccc5)c(-c5ccccc5)oc4ncn3n2)c1	5%	-14%	-3%	56%	/	-22%[59 µM]
CC(=O)Nc1ccc(S(=O)(=O)Oc2cccc(/C=N/N=C3/NC(=O)C(CC(=O)O)S3)c2)cc1 (stereo not given)	0%	-23%	56µM*	29%	-20%	?
Cc1ccc(CCNC(=O)C2CCN(Cc3nc(-c4ccccc4C)oc3C)CC2)cc1	4%	-19%	-17%	15%	/	-49%[59 µM]
CC(C)COc1ccc(C(=O)N2CCC(c3nc4ccccc4s3)CC2)cc1	-2%	-5%	5%	43%	/	-10%[59 µM]
O=C(CSc1nnc(-c2ccncc2)o1)Nc1nncs1	2%	32µM*	-22%	18%	/	15%
COc1ccc(CCNC(=O)c2cc3c(s2)-c2c(C)cccc2OC3)c(OC)c1	2%	29%	31%	66%	/	51%[59 µM]
CCOc1cccc2cc(-c3nc(-c4ccccc4C)no3)c(=O)oc12	-8%	7%	-13%	35%	/	1%[59 µM]
CCOC(=O)CSc1ccc2nnc(-c3cccnc3)n2n1	-8%	-6%	6%	60%	2%	18µM*
CCCOc1ccc(CNC(=O)Cn2ncn3c(cc4sc(CC)cc43)c2=O)cc1	6%	5%	6%	35%	/	6%[59 µM]
